The record followed here is PubChem BioAssay.

Assay [1] has as its system Plasmodium falciparum Sir2 (PF13_0152, Sir2A). In words: Plasmodium falciparum Sir2A binding compounds – biochemical, small-molecule microarray, 635 nm fluorescence, primary screen (AID 1098).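 Also: score merges spot fluorescence intensity with its signal-to-noise ratio.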 The following applies: fluorescence 635 nm, higher = more signal.
Assay [2] can be described thus: probe aDKK1 binding to arrayed compounds – biochemical, biotinylated probe, 635/667 nm fluorescence, primary screen (AID 1099).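 Also: score merges 667nm spot fluorescence with signal to noise across triplicate slides.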 The following applies: small-molecule microarray, higher = more signal.
Assay [3] can be described thus: probe aCHRDL2 binding to arrayed compounds – biochemical, biotinylated probe, 635/667 nm fluorescence, primary screen (AID 1100). The following applies: small-molecule microarray, higher = more signal.
The nature of assay [4]: change in splice reporter luminescence, either direction, cell-based, HEK293, spliceosome inhibition project, primary screen (AID 1101).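 Also: HEK293 cells carrying a splicing-competent luciferase reporter gene; test concentration not given here.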 The following applies: HEK293 splicing luciferase reporter, 24 h, higher = more signal, called active from +8 up or from −8 down. For orientation: A reporter such as luciferase makes a cellular process visible.
The target in assay [5] is Fibroblast growth factor 10 (Homo sapiens) (UniProt O15520). In words: compounds binding fibroblast growth factor 10 – biochemical, small-molecule microarray, 635 nm fluorescence, primary screen (AID 1102). The following applies: FGF10 binding, fluorescence 635 nm, higher = more signal.
Sequence of Fibroblast growth factor 10 (Homo sapiens) (O15520 whole entry, looked up): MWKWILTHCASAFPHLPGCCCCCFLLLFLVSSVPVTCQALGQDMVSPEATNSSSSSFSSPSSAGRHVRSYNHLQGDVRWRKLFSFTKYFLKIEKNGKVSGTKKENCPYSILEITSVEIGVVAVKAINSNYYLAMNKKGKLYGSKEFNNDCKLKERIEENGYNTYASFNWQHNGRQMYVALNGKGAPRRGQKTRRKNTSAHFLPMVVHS
Assay [6] relates to glycogen synthase kinase-3 (GSK3A per assay name; protocol says GSK3B). The assay is described as follows: compounds binding glycogen synthase kinase-3 – biochemical, small-molecule microarray, 635 nm fluorescence, GSK3A, primary screen (AID 1103). Also: the record names both GSK3A and GSK3B. The following applies: fluorescence 635 nm, higher = more signal.
Assay [7] deals with Epidermal growth factor receptor (Homo sapiens) (UniProt P00533). The assay is described as follows: compounds binding epidermal growth factor receptor – biochemical, small-molecule microarray, 635 nm fluorescence, primary screen (AID 1104).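 Also: score merges 667 nm emission intensity with spot signal to noise over triplicate slides.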 The following applies: EGFR binding, higher = more signal.
Sequence of Epidermal growth factor receptor (Homo sapiens) (P00533 whole entry, looked up): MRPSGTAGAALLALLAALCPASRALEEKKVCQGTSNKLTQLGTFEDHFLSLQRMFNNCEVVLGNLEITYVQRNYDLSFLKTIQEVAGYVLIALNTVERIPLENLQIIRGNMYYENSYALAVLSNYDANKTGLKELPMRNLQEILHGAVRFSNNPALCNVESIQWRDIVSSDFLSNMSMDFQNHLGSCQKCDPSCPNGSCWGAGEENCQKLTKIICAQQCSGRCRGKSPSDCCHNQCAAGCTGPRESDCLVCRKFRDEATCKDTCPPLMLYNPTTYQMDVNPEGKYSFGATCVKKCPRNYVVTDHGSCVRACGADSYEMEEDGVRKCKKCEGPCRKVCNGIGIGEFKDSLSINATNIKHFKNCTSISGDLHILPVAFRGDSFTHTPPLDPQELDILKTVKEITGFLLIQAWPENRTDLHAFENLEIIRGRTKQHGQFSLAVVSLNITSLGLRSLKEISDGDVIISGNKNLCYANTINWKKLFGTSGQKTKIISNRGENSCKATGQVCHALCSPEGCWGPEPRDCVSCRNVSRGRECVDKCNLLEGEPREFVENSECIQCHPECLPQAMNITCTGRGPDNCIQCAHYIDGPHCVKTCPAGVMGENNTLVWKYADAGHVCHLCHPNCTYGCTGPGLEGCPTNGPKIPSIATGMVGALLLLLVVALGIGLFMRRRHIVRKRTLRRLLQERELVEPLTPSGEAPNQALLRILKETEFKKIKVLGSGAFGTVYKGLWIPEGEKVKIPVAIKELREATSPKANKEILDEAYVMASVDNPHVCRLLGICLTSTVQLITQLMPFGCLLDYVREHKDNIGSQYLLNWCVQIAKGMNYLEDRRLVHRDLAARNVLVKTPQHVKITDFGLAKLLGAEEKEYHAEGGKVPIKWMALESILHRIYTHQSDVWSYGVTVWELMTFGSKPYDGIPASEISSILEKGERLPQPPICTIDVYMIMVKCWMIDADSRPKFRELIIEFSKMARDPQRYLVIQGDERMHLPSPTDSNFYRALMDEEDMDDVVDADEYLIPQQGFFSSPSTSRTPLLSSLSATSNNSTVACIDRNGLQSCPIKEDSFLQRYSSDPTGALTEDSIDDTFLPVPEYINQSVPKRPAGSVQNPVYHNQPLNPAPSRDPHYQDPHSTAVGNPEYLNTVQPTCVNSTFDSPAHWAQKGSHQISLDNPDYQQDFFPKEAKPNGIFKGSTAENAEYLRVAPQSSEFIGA
Assay [8] concerns the target Follistatin-related protein 3 (Homo sapiens) (UniProt O95633). In words: compounds binding follistatin-related protein 3 – biochemical, small-molecule microarray, 635 nm fluorescence, primary screen (AID 1105).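 Also: score merges emission near 667 nm and signal to noise per printed spot across three slides.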 The following applies: FSTL3 binding, higher = more signal.
The target in assay [9] is Dickkopf-related protein 1 (Homo sapiens) (UniProt O94907). In words: small molecules binding DKK1 protein – biochemical, small-molecule microarray, 635 nm fluorescence scan, primary screen (AID 1106).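 Also: score merges emission near 667 nm with signal to noise over three replicate slides.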 The following applies: higher = more signal.
Sequence of Dickkopf-related protein 1 (Homo sapiens) (O94907 whole entry, looked up): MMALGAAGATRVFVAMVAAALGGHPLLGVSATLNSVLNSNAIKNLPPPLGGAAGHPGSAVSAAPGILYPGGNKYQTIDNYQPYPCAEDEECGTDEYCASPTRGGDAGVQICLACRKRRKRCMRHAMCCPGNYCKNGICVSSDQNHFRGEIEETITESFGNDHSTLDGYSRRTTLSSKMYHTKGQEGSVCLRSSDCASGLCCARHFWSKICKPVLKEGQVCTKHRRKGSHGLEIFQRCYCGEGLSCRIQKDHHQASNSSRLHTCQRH
The test system of assay [10] is Inhibin beta A chain (activin A). The assay is described as follows: small molecules binding activin A – biochemical, small-molecule microarray, 635 nm fluorescence scan, primary screen (AID 1107).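 Also: mouse activin A protein probed at 4.33 µg/mL on printed slides; score merges bound-protein fluorescence near 667 nm with spot signal-to-noise.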 The following applies: INHBA, higher = more signal.
In assay [11] the test system is Human papillomavirus type 1a protein E7 (residues 44-93). The assay is described as follows: small molecules binding HPV E7 44-93 – biochemical, small-molecule microarray, residues 44-93, 635 nm fluorescence, primary screen (AID 1108).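 Also: E7 fragment applied at 1 µg/mL in TBST for 1 h at 4 C; score combines spot fluorescence with its signal to noise ratio.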 The following applies: fluorescence 635 nm, higher = more signal.
Assay [12] can be described thus: hepatitis C replication reporter changes, two-sided – Huh7 cells, luciferase reporter, HCV replication inhibitor project, primary screen (AID 1109).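 Also: huh7 hepatoma cells harbouring a luciferase neomycin HCV replicon reporter; luciferase luminescence as measure of HCV replicon replication; test concentration not given here.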 The following applies: Huh7 HCV replicon luciferase reporter, 48 h; higher = more signal.
In assay [13] the target is Left-right determination factor 2 (Homo sapiens) (UniProt O00292). In words: small molecules binding LEFTY2 protein – biochemical, small-molecule microarray, 635 nm fluorescence scan, primary screen (AID 1110). The following applies: higher = more signal.
Sequence of Left-right determination factor 2 (Homo sapiens) (O00292 whole entry, looked up): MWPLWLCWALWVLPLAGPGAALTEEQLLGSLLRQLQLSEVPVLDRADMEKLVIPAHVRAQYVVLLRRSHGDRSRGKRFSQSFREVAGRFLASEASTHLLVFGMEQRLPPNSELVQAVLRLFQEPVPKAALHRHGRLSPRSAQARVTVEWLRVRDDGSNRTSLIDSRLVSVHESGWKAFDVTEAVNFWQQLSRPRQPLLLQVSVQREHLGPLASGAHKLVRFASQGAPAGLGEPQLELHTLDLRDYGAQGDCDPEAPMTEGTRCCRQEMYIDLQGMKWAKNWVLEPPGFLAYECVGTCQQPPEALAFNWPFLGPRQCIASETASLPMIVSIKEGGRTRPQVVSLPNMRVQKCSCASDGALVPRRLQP
Assay [14] has as its target Calmodulin-1 (Homo sapiens) (UniProt P0DP23). The assay is described as follows: small molecules binding calmodulin-1 with EGTA – biochemical, small-molecule microarray, Cy5-labelled CALM1, profiling panel (AID 1111).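 Also: labelled calmodulin applied in Tris saline Tween buffer holding calcium plus EGTA and DTT.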 The following applies: Cy5-CALM1 binding fluorescence, higher = more signal.
Assay [15] shares this target. The assay is described as follows: small molecules binding Ca-loaded calmodulin-1 – biochemical, small-molecule microarray, Cy5-labelled CALM1, plus calcium, artefact control for SMM control-protein annotation, profiling panel (AID 1112).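 Also: score merges spot fluorescence with signal to noise from triplicate slides.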 The following applies: Cy5-CALM1 binding fluorescence, higher = more signal.
A short description of assay [16]: probe aWnt5a binding to arrayed compounds – biochemical, biotinylated probe, 635/667 nm fluorescence, primary screen (AID 1113).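 Also: score merges 667 nm fluorescence intensity with signal-to-noise per printed feature.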 The following applies: small-molecule microarray, higher = more signal.
A short description of assay [17]: probe aShh binding to arrayed compounds – biochemical, biotinylated probe, 635/667 nm fluorescence, primary screen (AID 1114).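 Also: probe is biotin-labelled aShh protein from a stem cell growth factor screen; measures binding of labelled protein to compounds printed on the slide; score merges feature fluorescence at 667 nm with signal-to-noise.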 The following applies: small-molecule microarray, higher = more signal.
The nature of assay [18]: probe aNog binding to arrayed compounds – biochemical, biotinylated probe, 635/667 nm fluorescence, primary screen (AID 1115).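 Also: probe is biotinylated aNog protein used at 0.15 µg/mL for 1 h at 4 C; z-score combines 667 nm fluorescence of each spot with its signal to noise.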 The following applies: small-molecule microarray, higher = more signal.
Assay [19] concerns the target Torsin-1A-interacting protein 1 (Homo sapiens) (UniProt Q5JTV8). In words: compound microarray binding of lysate hLAP1 – cell lysate, small-molecule microarray, COS7 lysate, 635/667 nm fluorescence, primary screen (AID 1116). The following applies: 635 nm fluorescence, higher = more signal.
The target in assay [20] is Alpha-bungarotoxin (Bungarus multicinctus) (UniProt P60615). In words: compounds binding labelled alpha-BTX control protein – biochemical, small-molecule microarray, Alexa647 label, 635/667 nm fluorescence, artefact control for SMM control protein annotation, profiling panel (AID 1117). The following applies: alpha-BTX-A647 binding fluorescence, higher = more signal.
Sequence of Alpha-bungarotoxin (Bungarus multicinctus) (P60615 whole entry, looked up): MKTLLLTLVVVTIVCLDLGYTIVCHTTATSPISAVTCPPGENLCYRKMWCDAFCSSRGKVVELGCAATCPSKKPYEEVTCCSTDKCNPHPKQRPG

The source made the active and inactive calls.

Sequence of Follistatin-related protein 3 (Homo sapiens) (O95633 whole entry, looked up): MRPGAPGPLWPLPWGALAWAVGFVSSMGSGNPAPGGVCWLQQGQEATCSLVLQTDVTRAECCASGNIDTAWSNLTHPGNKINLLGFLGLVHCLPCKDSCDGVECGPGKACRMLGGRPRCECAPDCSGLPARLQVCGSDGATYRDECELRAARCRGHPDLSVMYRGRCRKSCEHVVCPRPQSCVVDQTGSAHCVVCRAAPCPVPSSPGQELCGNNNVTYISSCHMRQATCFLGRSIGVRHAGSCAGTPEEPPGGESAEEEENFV
Sequence of Torsin-1A-interacting protein 1 (Homo sapiens) (Q5JTV8 whole entry, looked up): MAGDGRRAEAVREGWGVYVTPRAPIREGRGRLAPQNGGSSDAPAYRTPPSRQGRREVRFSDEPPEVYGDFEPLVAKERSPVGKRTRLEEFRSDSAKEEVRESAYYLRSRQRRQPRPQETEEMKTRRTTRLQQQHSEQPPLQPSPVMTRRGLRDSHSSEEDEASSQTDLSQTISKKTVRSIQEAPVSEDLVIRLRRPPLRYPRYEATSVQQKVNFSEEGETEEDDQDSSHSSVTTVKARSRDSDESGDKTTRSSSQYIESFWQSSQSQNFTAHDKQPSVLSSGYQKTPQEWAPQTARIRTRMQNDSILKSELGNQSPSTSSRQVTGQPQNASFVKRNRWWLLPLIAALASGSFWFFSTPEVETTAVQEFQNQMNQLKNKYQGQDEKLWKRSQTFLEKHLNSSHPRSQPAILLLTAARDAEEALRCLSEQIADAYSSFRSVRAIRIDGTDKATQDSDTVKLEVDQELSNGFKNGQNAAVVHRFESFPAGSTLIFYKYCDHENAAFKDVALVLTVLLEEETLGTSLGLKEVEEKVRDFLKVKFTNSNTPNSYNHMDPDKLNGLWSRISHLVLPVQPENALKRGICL

For `CC(C)C[C@@H]1NC(=O)[C@H]2C[C@@H](C(=O)NCCCCCC[N+](C)(C)C)[C@@H](c3ccc(O)cc3)N2C1=O`, the composite z-score is 1.46 in assay [1]; -0.196 in assay [2]; 0.0009 in assay [3]; -0.563 in [5]; -0.595 in assay [6]; -0.403 in assay [7]. The composite z-score in [8] was 1.28; in assay [9], 0.505; in assay [10], 0.446; in assay [11], 0.183; in assay [13], -0.29; in assay [14], -0.602. Besides, the composite z-score in assay [15] is -0.781; in assay [16] it was -0.229; in assay [17], 0.0856; in assay [18], -0.169; in assay [19], 0.418; in assay [20], -0.111. Also, the z-score is -0.177 (inactive) in [4] and 0.549 in assay [12].
Take `CCN1C(C)=C(C(=O)OC)[C@@H](c2ccccc2)N2C(=O)[C@@]3(C(=O)OC)O[C@@]12[C@@H]1C(=O)CCC[C@@H]13`: the composite z-score in assay [1] was 0.604; in assay [2] it was -0.786; in [3] it was -1.31; in [5] it was 0.903; in assay [6], 0.8; in assay [7], 0.648. Also, the composite z-score in [8] is 1.06; in assay [9], 1.85; in assay [10] it was 1.01; in [11] it was 0.0258; in assay [13], 1.38; in assay [14], -1.2. Further, the composite z-score in [15] was -1.08; in assay [16], -0.0758; in assay [17] it was 0.0637; in assay [18], -0.43; in assay [19], 0.157; in assay [20], -0.954. Also, the z-score in assay [4] is -0.814 (inactive); in [12], -0.216.
Turning to `[N-]=[N+]=NCc1ccccc1C[C@@]1(C(=O)O)N=C(c2ccc(OCCCO)cc2)O[C@@H]1c1ccccc1N=[N+]=[N-]`, the composite z-score in [1] came to 1.44; in [2] it was 0.076; in assay [3] it was 0.917; in assay [5], 0.479; in assay [6], 0.771; in assay [7], 0.0583. The composite z-score was 0.633 in [8]; -0.688 in assay [9]; 0.911 in assay [10]; 1.42 in [11]; 0.101 in assay [13]; -0.281 in [14]. The composite z-score in assay [15] was -0.222; in [16] it was -0.0236; in assay [17], -0.138; in [18], -0.316; in assay [19], 0.938; in [20], 0.552. Further, the z-score in [4] is -1.11 (inactive); in assay [12], -1.25.
As to `CO[C@@H]1COC(=O)[C@H](C)NC(=O)CC=C[C@@H](C)[C@H](NS(=O)(=O)c2ccc(C)cc2)COC(=O)CC=C[C@@H]1C`, the composite z-score was -0.876 in assay [1]; -0.435 in [2]; -0.505 in [3]; 0.0743 in assay [5]; -0.11 in assay [6]; 0.286 in assay [7]. Besides, the composite z-score in [8] is -0.0201; in assay [9], 0.0647; in assay [10] it was -0.204; in assay [11], -0.232; in [13], 0.46; in assay [14] it was -0.356. Also, the composite z-score in assay [15] was -0.239; in [16] it was -0.0718; in assay [17] it was -0.138; in assay [18], -0.246; in assay [19], 0.117; in assay [20] it was -0.573. For the same compound, the values for the z-score in assay [4] and in assay [12] were -0.373 (inactive) and 0.108, respectively.
In the case of `CC[C@@H]1C=C(C(=O)O)[C@H](c2ccccc2)N1S(=O)(=O)c1ccc([N+](=O)[O-])cc1`, the composite z-score in [1] is 0.956; in assay [2], -0.255; in assay [3], 0.887; in assay [5], 0.0734; in assay [6] it was 1.16; in assay [7], -0.314. In addition, the composite z-score in [8] is 0.0657; in assay [9], -0.538; in [10], 0.781; in assay [11], 0.672; in [13], -0.52; in assay [14] it was 0.354. Further, the composite z-score is 0.202 in assay [15]; -0.0512 in assay [16]; -0.138 in assay [17]; -0.321 in assay [18]; 1.41 in [19]; 0.427 in assay [20]. In addition, the values for the z-score in assay [4] and in [12] were -0.812 (inactive) and -0.661, respectively.
As to `Cc1ccc(S[C@]2(C(=O)O)CC(=O)N(Cc3ccccc3)[C@@H]2c2ccc(CO)cc2)cc1`, the composite z-score in [1] was -0.844; in assay [2] it was 0.638; in assay [3], 0.899; in [5], -0.0355; in assay [6], 0.132; in assay [7], -0.289. Also, the composite z-score was -0.0951 in assay [8]; -0.304 in assay [9]; 1.04 in assay [10]; -0.323 in assay [11]; -1.29 in [13]; 0.321 in assay [14]. The composite z-score is 0.965 in assay [15]; -0.172 in assay [16]; 0.046 in assay [17]; -0.0563 in assay [18]; -0.257 in [19]; -0.198 in assay [20]. For the same compound, the results for the z-score in assay [4] and in assay [12] were -0.718 (inactive) and 0.764, respectively.
